From PubChem BioAssay AID588683 (Broad Institute, 2011)
Potency and affinity values are given separately. Activity calls are given as the source filed them. How the calls were made is not given here.

Each compound was assayed against Kelch-like ECH-associated protein 1 (Homo sapiens) + Nuclear factor erythroid 2-related factor 2 (Homo sapiens) (UniProt Q14145+Q16236) (assay: Keap1-Nrf2 protein-protein interaction inhibitors, dose response, biochemical, fluorescence polarization, cherry-picked samples (AID 588683;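 further: Kelch domain of Keap1 binding a fluorescein-labelled 9mer Nrf2 peptide; more negative means stronger inhibition of peptide binding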)). Conditions: Keap1/Nrf2 peptide fluorescence polarization, plate reader; series mostly up to 26 µM; activity change, negative = inhibition: at the top concentration.
Kelch-like ECH-associated protein 1 (Homo sapiens) + Nuclear factor erythroid 2-related factor 2 (Homo sapiens), sequence (Q14145 whole entry, looked up, the tested form may be a part): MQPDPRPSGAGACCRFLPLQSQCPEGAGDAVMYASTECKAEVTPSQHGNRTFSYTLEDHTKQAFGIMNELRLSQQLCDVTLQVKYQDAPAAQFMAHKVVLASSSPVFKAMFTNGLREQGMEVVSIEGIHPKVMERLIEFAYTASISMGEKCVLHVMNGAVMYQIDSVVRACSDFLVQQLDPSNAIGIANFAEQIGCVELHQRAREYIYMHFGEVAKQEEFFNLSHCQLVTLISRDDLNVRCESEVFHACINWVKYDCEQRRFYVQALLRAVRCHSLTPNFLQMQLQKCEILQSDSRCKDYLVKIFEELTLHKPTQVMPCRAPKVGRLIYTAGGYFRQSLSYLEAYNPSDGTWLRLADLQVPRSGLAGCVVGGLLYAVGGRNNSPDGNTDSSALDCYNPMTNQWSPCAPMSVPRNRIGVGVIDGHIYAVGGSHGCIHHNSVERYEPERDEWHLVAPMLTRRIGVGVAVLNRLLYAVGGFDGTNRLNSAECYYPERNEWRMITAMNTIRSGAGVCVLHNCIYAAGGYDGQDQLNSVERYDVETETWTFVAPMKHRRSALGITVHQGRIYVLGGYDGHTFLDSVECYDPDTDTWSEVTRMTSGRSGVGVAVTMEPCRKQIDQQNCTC
Kelch-like ECH-associated protein 1 (Homo sapiens) + Nuclear factor erythroid 2-related factor 2 (Homo sapiens), sequence (Q16236 whole entry, looked up, the tested form may be a part): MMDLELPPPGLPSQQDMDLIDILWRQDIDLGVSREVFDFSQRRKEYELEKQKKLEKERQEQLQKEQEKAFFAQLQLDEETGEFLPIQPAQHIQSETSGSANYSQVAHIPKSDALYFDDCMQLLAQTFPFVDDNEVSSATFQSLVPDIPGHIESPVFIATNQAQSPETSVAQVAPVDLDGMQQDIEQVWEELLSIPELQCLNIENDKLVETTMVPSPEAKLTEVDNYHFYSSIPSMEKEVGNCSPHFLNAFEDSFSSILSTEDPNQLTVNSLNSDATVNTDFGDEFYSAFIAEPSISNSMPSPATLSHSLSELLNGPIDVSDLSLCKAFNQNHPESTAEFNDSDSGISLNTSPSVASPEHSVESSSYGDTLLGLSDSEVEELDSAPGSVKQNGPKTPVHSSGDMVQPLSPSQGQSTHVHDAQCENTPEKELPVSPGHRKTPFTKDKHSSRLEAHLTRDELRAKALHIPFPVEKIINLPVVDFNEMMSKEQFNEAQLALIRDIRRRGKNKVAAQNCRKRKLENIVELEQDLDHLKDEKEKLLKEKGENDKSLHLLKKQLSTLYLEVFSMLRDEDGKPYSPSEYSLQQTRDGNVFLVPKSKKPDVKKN

Activity change, negative = inhibition, inactive:
Cc1ccc(C(=O)N/C(=C\c2ccc(-c3ccccc3[N+](=O)[O-])o2)C(=O)NCCCN(C)C)cc1 -4.73%
COC(=O)c1cc(C)nc2c1c(C)nn2-c1ccccc1 -5.13%
O=C(NNc1ncnc2sccc12)c1ccc(Cl)cc1 6.87%
O=C(CSC1=NNC(c2ccccn2)S1)Nc1cccc(Cl)c1 (stereo not drawn) -5.02%
CCOC(=O)c1ccc2ncc(C(=O)OCC)c(NCCN(C)C)c2c1 -6.02%
O=C1C(=Cc2ccco2)CCC1=Cc1ccco1 24.2%
OC(CCN1CCC2(CC1)OCCO2)C(F)(F)F (stereo not drawn) -14%
CCN1/C(=C\c2ccc3ccccc3[n+]2CC)Sc2cc(C)ccc21 37%
CN1CC=C2C(C#N)=C(N)C(C#N)(C#N)C(c3ccsc3)C2C1 (stereo not drawn) -0.634%
O=C(NCCOCc1ccc(Cl)cc1)c1ncn[nH]1 -12.4%
Cn1c(SCC(=O)c2cc(Cl)c(Cl)s2)nnc1-c1ccco1 -16.1%
CC(C)Cn1c(N)c(C(=O)CSc2nnc(-c3ccco3)n2C)c(=O)n(C)c1=O 1.3%
CCN(CC)c1ccc(C2Nc3cccc4cccc(c34)N2)cc1 10.9%
N=c1c(C(=O)NC2CCCC2)cc2c(=O)n3ccccc3nc2n1C1CCCCC1 1.05%
Cc1ccc(C(=O)NNC(=O)c2n[nH]c(=O)c3ccccc23)cc1C -2.74%
COc1ccc(C2c3ccc(O)cc3Oc3ncn(CCCO)c(=N)c32)cc1OC (stereo not drawn) -8.41%
O=C(NNS(=O)(=O)c1ccc(F)cc1)c1ccc(O)cc1 -13.2%
COc1ccc(-c2cc(C(F)(F)F)c3c(N)c(C(=O)NCCSC)sc3n2)cc1 11.6%
Cc1cccn2c(=O)c3cc(S(=O)(=O)c4ccccc4)c(=N)n(Cc4cccnc4)c3nc12 -9.58%
CCOc1ccccc1C=C1SC(=S)NC1=O -1.41%
CC1(C)CC(=O)C(N=Nc2c(F)cccc2F)=C(O)C1 1.16%
COc1ccc(C2N3CC4(C)CN2CC(C)(C3)C4O)cc1 (stereo not drawn) -6.86%
C=CCn1cccc(C(=O)Nc2ccc(OC)c(Cl)c2)c1=O -2.59%
Fc1ccc(C2=CC(c3ccco3)n3ncnc3N2)cc1 (stereo not drawn) -8.23%
O=c1[nH]c2cc(C(F)(F)F)ccc2n1-c1cc(C(F)(F)F)ccc1O -8.84%
CCOC(=O)C(C)(C)N(Cc1ccccc1C)S(=O)(=O)c1ccc(Cl)c([N+](=O)[O-])c1 -14.5%
CC1=CC(=C2N=C(c3ccccc3)OC2=O)C=C(C)O1 107%
O=C(Cc1ccc(S(=O)(=O)N2CCCC2)s1)Nc1nc2c(s1)CCCC2 -0.217%
CCCCN(C(=O)CC1CCCCC1)c1c(N)n(CC(C)C)c(=O)[nH]c1=O -8.63%
CCCCC1OC23CCCCC2C(C#N)(C#N)C1(C#N)C(=N)O3 (stereo not drawn) -8.61%
C=CCn1c(=O)/c(=C\c2ccsc2)s/c1=C(/C#N)C(=O)NCCN1CCOCC1 -4.59%
CC(C)(C)c1ccccc1NC(=O)NC1CCN(Cc2c(F)cccc2Cl)CC1 -6.22%
Cc1ccc(C)c(N2CCN(C(=O)c3cc4ccccn4n3)CC2)c1 -1.58%
Cc1ccc(S(=O)(=O)N2CCCCC2)cc1NC(=O)c1ccccc1Cl -12.1%
O=C(CCCCl)NC(=S)Nc1ccc(N2CCOCC2)cc1 -3.9%
O=S(=O)([O-])CCC[n+]1c(SCCCS(=O)(=O)O)sc2ccc(Cl)cc21 -4.67%
O=C(NCc1ccc(Cl)cc1)c1cc(=O)[nH]c2ccccc12 -0.671%
O=C1CC(Cc2ccc(Cl)cc2)C(=O)N1c1cc(Cl)ccn1 (stereo not drawn) 2.69%
